Experimental data from PubChem BioAssay AID1578 (Sanford-Burnham Center for Chemical Genomics, 2009).
Hit rate of the full screen: of about 290,000 compounds, about 3,000 (1%) were called active. Cut-off read from the data, not from the text of the source: active = inhibition mostly above about 36% (no sharp cut-off); inactive = mostly below about 34%. Shown is part of a subset that was picked to be rich in actives.

Experiment: NOD1 signaling inhibitors, primary screen, cell-based, luminescence, uHTS (AID 1578);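 note: HEK-293T reporter cells stimulated with the NOD1 agonist gamma-tri-DAP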
Settings: NOD1-driven NF-kB luciferase reporter cells, at 4 µM, stronger effect = higher value

inhibition, inactive:
COc1ccc2cnn(-c3ccc(OC(F)(F)F)cc3)c(=O)c2c1OC -0.3%
O=[N+]([O-])c1cc(/C=N\Nc2ccccn2)ccc1Cl -18.5%
c1ccc(-c2nn3c(-c4ccccc4)nnc3s2)cc1 -69.4%
COc1cccc(CNC(=O)Cc2ccc(Br)cc2)c1 -16.7%
Cc1ccc(S(=O)(=O)N(C)C)cc1NC(=O)CN1C(=O)NC2(CCCCCC2)C1=O -38.1%
O=C(CP(=O)(c1ccccc1)c1ccccc1)Nc1cccc(CP(=O)(c2ccccc2)c2ccccc2)c1 7.2%
Cc1cccc(-c2cc3c(nn2)-c2ccccc2C3=O)c1 -99%
Cc1nc2cc(NC(=O)N3CC4(C)CC3CC(C)(C)C4)ccc2n1C (centres undefined) -31.3%
CC(=O)N1[C@H](C)C=C[C@]1(Cc1ccccc1)C(=O)NCc1cc(F)cc(C(F)(F)F)c1 5.4%
Cc1ccccc1Nc1n[nH]c(C)c1[N+](=O)[O-] -24.5%
Nc1ncc2c(n1)-c1cc(Cl)ccc1SC2 -6.1%
CCN(CC)c1ccc(N=Cc2ccc([N+](=O)[O-])o2)cc1 -31.4%
Clc1ccc(C2Nc3ccccc3-n3cccc32)cc1 (centres undefined) -20.2%
CC(NC(=O)CSc1nc2ccc(N)cc2s1)c1ccccc1 (centres undefined) -0.6%
Cc1nc(NCc2ccc3c(c2)OCO3)c2oc3ccccc3c2n1 15.2%
C/C(=N\NC(N)=O)c1cccc(Cl)c1 29%
CC(C)(C)c1cc(CN2CCN(CCO)CC2)cc(C(C)(C)C)c1O 45.2%
COc1ccc(-n2c(C)cc(/C=C3/SC(=S)N(C)C3=O)c2C)cc1 -25.3%
CC(=O)c1cccc(NC(=O)c2ccc3c(Cl)c4c(nc3c2)CCCC4)c1 -3.3%
O=C(O)CCn1c(SCCOc2ccccc2)nc2ccccc21 -29.9%
COc1ccc(N(CC(=O)NC2CCCCC2)C(=O)c2snc(C(N)=O)c2N)cc1 -27.6%
CCOc1cccc(CNc2ccc(O)cc2)c1OCc1ccc(Cl)cc1Cl 7.6%
CC1CN(c2nc3c(c(=O)n(C)c(=O)n3C)n2Cc2c(F)cccc2Cl)CC(C)O1 (centres undefined) -14.7%
O=C(N/N=C/c1ccc(-c2cccc(C(F)(F)F)c2)o1)c1ccccc1Br 13.2%
CN1C(=S)SC(/[N+]([O-])=C/c2ccc(Cl)cc2)C1(C)C (centres undefined) 12%
CCCCNC(=O)[C@@H]1CSC2c3ccccc3C(=O)N21 (some centres undefined) -0.2%

inhibition, active:
Fc1ccccc1Sc1ccccc1CNC1=NCCN1 64.4%
N#C/C(=C(/O)c1ccc(F)cc1)c1nc2ccccc2s1 61.2%
Cc1cccc(NC(=O)Nc2ccc(C#N)cc2)n1 62.7%
